High-throughput results as filed in PubChem.
p53null 39C kill = kills p53 null cells at the nonpermissive temperature; H1299 p53-null (neo) cells, 39C, ATPlite viability, 24 h; Potency, µM (titrated, usually from 46.1 µM), actives largely listed as cytotoxic; 0.97% of 55,000 active; AID 904; also: nearly all actives have a fitted effect of over 50% in size
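Luminescent ATP signal reported cell survival after H1299 lines (neo, p53 null; or p53 A138V) received up to 46 uM compound and 24 hr incubation at 39C.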
p53null 32C tox = kills p53 null cells at the permissive temperature; H1299-neo p53 null cells, ATP luminescence, 24 h, 32C; Potency, µM (titrated, usually from 46.1 µM), usual class: cytotoxic; 0.62% of 55,000 active; AID 903; also: nearly all actives have a fitted effect of over 55% in size
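H1299-neo (p53-null) cells, 600/well, were pre-incubated overnight at 37C, then exposed to compounds at up to 46 uM for 24 hr at 32C. Viability was measured as ATP content by luminescence, and AC50 values came from Hill fits.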
NTMT1 inhibitor = blocks human N-terminal methyltransferase 1 activity; 2.5% of 59,000 active; NTMT1 MTase-Glo SAH luminescence, purified enzyme; Q9BV86; Potency, µM (top dose mostly 114 µM), hits mostly inhibitors; also: nearly all actives have a fitted effect of over 65% in size
GALC G270D act = enhancers of human galactocerebrosidase G270D mutant activity in cells; P54803; 145M-Twi-hGALC-G270D cells (Twitcher mouse brain line with human GALC G270D), HMU-beta-Gal fluorescence, 48 h; Potency, µM (highest dose often 57.5 µM), most hits filed as activators; 0.1% of 45,000 active; also: nearly all actives have a fitted effect of over 65% in size
Target sequence (P54803 whole entry G286D): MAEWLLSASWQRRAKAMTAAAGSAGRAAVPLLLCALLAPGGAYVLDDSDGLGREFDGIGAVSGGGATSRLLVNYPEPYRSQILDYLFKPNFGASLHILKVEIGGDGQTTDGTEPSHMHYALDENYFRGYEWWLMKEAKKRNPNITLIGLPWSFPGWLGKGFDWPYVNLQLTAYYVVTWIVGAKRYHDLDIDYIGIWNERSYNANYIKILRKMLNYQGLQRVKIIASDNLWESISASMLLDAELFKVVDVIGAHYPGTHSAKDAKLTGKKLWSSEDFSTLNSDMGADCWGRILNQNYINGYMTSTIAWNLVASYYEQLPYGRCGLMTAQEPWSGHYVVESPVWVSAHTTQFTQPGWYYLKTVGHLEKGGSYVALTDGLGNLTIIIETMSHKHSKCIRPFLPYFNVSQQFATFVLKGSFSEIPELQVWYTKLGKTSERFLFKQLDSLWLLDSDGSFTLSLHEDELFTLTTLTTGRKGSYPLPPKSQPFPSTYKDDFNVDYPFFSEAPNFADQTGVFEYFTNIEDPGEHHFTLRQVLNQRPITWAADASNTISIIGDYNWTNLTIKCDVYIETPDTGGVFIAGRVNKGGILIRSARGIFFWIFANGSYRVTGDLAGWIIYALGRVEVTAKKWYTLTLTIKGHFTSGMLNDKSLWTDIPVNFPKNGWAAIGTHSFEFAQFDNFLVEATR
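Mutant human GALC (G270D), stably expressed in a Twitcher mouse brain cell line lacking endogenous GALC, is measured in live-treated cells via 6-hexadecanoylamino-4-methylumbelliferyl-β-galactoside hydrolysis (0.1 mM final, pH 5.2) with fluorescent detection.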
FH mod = Identification of activators of human fumarate hydratase by quantitative high-throughput screening; Fumarate hydratase, mitochondrial (Homo sapiens), P07954; FH coupled MDH/diaphorase resazurin fluorescence, 15 min; 0.22% of 54,000 active; Potency, µM (series often up to 79.9 µM), actives largely listed as inhibitors; also: the screen sought activators but most active calls are inhibition curves; nearly all actives have a fitted effect of over 45% in size
Numbers stand for hits; i = inactive; ? = inconclusive; nt = no result given; ! = a repeat was not active; [ ] = another dose, or the depositor's remark. This is one part of a sample in which hits are shown more often than they occur. Calls follow the shape of the dose curve; as a rule, active = well fitted curve in the direction sought with a large enough effect; inconclusive = small, poorly fitted or top-dose-only effect, or another doubt; inactive = no such curve, though single readings can be large; an effect the other way counts as inactive or inconclusive.

SMILES	p53null 39C kill	p53null 32C tox	NTMT1 inhibitor	GALC G270D act	FH mod
O=C(Nc1ccc(NC(=O)c2ccco2)nc1)c1cccnc1	?	13µM	nt	nt	nt
CCCCN(C)CCNC(=O)c1cc(-c2ccc(Cl)s2)nc2ccccc12	12.6µM	i	i	i	i
CSc1cccc(Nc2cc(C(=O)NCCc3ccc(Cl)cc3)c3ccccc3n2)c1	?	i	i	i	?
CCCCc1ccc(-n2nc3cc(C)c(NC(=O)Cc4ccccc4)cc3n2)cc1	i	i[9.22 µM]	79µM	i	i
O=C(NCCCN1CCN(c2cccc(Cl)c2)CC1)c1cnn(-c2ccc(F)cc2)c1-n1cccc1	22.4µM	i	i	i	?
Cc1ccc(-c2ccc(=O)n(CC(=O)NCCc3ccc(O)cc3)n2)cc1	nt	nt	i	nt	nt
COc1cc(-c2cn(C)c(=O)c3cnccc23)cc(OC)c1CN(C)C	nt	nt	i	nt	nt
Cc1ccc(-c2nc3n(n2)Cc2ccccc2-3)cc1	?	8.91µM	nt	nt	nt
CCNC1(C(N)=O)CN(c2nc(C)nc3c(-c4ccc(Cl)cc4)c(-c4ccccc4Cl)nn23)C1	nt	nt	i	nt	i
COc1ccccc1Nc1nn2c(=O)c3ccc(C(=O)NCCC4=CCCCC4)cc3nc2s1	4µM	?	i	i	i
CCn1c(=O)cc(OCC(=O)N2CCN(c3ccc(F)cc3)CC2)c2ccccc21	?	i	i	i	i
COC(=O)c1cc(Cl)ccc1NC(=O)CSc1ncc(S(=O)(=O)c2ccc(Br)cc2)c(=O)[nH]1	i	i	79.4µM	i	?
OCC(CO)(CO)NCC(O)Cn1c2ccc(Cl)cc2c2cc(Cl)ccc21 (configuration not stated)	nt	nt	22.4µM	nt	i
CC(C)N(CCCNC(=O)Nc1ccc(C(C)(C)C)cc1)C[C@H]1O[C@@H](n2cc(Br)c3c(N)ncnc32)[C@H](O)[C@H]1O	nt	nt	19.2µM	nt	i
CCOc1ccc(CCNC(C)=O)cc1OCC	nt	nt	50.1µM	nt	nt
CCN(CCCNC(=O)c1cc2cc3ccc(OC)cc3nc2s1)c1cccc(C)c1	?	?	79.4µM	i	i
C=C(CCO)C(=O)OCC1OCC(OC(=O)C(=C)CCO[C@@H]2O[C@H](COC(=O)C(=C)CCO[C@@H]3O[C@H](CO)[C@@H](O)[C@H](O)[C@H]3O)[C@@H](O)[C@H](O)[C@H]2O)C(O)C1O (some centres not stated)	nt	nt	i[12.6 µM]	nt	i
Cc1cccc(NC(=O)c2c(NC(=O)C(F)(F)F)sc3c2CCCCC3)c1	?	i	10µM	i	?
Cn1cc(S(=O)(=O)CC(=O)Nc2ccc3c(c2)OCCO3)c2ccccc21	28µM	?	nt	nt	nt
CC1=C2[N-][C@H]([C@H](CC(N)=O)[C@@]2(C)CCC(=O)NC[C@@H](C)OP(=O)([O-])O[C@H]2[C@@H](O)[C@@H](n3cnc4cc(C)c(C)cc43)O[C@@H]2CO)[C@]2(C)N=C(C(C)=C3N=C(C=C4N=C1[C@@H](CCC(N)=O)C4(C)C)[C@@H](CCC(N)=O)[C@]3(C)CC(N)=O)[C@@H](CCC(N)=O)[C@]2(C)CC(N)=O.O.[Co+2]	nt	nt	50.1µM	nt	nt
Cc1cc(O[C@@H](CCC(F)(F)F)c2ccc(C(=O)NCCC(=O)O)cc2)cc(C)c1-c1ccc(C(C)(C)C)cc1	nt	nt	31.6µM	nt	nt
Cc1nc2cccnc2n1C1CCN(C(=O)Nc2ccccc2)CC1	i	i	i	i	i
COc1ccccc1-c1cc2nc(C)c(CCC(=O)NCc3cccc(Cl)c3)c(C)n2n1	i	i	89.1µM	i	?
Cc1ccc(S(=O)(=O)Nc2ccccc2C(=O)Nc2ccc(-c3ccccc3)cc2)cc1	nt	nt	i	nt	nt
Cn1ncnc1[C@@H]1c2n[nH]c(=O)c3cc(F)cc(c23)N[C@H]1c1ccc(F)cc1	nt	nt	i	nt	i
SMILES	p53null 39C kill	p53null 32C tox	NTMT1 inhibitor	GALC G270D act	FH mod
COc1ccc(CNC(=O)c2cc(-c3cncc(C)c3)ncc2-c2nccs2)nc1OC	nt	nt	i	nt	i
NC(=O)c1c(OCc2c(F)cc(Br)cc2F)nsc1NC(=O)NCCCCN1CCCC1	nt	nt	30.4µM!	nt	i
Cc1ccnc(NC(c2ccccc2F)c2ccc3cccnc3c2O)c1 (configuration not stated)	?	i	i	i	i
CCC1CCCCN1CCCNC(=O)c1cc2c(Cl)nc3ccc(C)cc3c2s1 (configuration not stated)	20µM	i	28.2µM	i	i
O=C(COc1ccc(Cl)cc1)Nc1sc2c(c1C(=O)Nc1cccc(Cl)c1)CCCC2	i	i	25.1µM	i	i
Clc1cccc(C2=NC(c3cccs3)=Nc3ccc(Br)cc3N2)c1	i	i	89.1µM	i	?
CC(C)(C)OC(=O)N1CCN(c2ccc(NCc3cncc(-c4ccc(C#N)cc4)c3)cc2)CC1	nt	nt	i	nt	nt
CN1CCC(CNc2ccc3ncc(-c4cccc(OC(F)(F)F)c4)n3n2)CC1	nt	nt	16µM	nt	?
Cc1ccc(S(=O)(=O)c2nc(-c3ccco3)oc2SCC(=O)c2ccc(Cl)cc2)cc1	?	i	i	i	i
COc1cc2nc(SCC(=O)Nc3ccc(F)cc3)n3nc(CCn4c(C)nc5ccccc54)nc3c2cc1OC	20µM	i	i	i	i
CCOc1cc(N2CCC(O)CC2)ccc1Nc1ncc2c(n1)N(C1CCCC1)CCC(=O)N2C	nt	nt	i	nt	i
CC(C)/C=C1/NC(=O)C(C(C)C)n2c1nc1c(O)cccc1c2=O (configuration not stated)	nt	nt	i	nt	i
CC(C)(C(=O)NCC(F)(F)C(F)(F)F)C(=O)NC1C(=O)Nc2ccccc2-c2ccccc21 (configuration not stated)	nt	nt	i	nt	i
CCC(C(=O)NC1CCCCC1)n1c(SCc2cccc(F)c2)nc2ccncc21 (configuration not stated)	i	i	i	i	i
O=C1NC(=O)C(=Cc2ccc(-c3ccc(F)cc3)o2)S1	nt	nt	21.5µM	nt	i
Cc1cc(C)cc(NC(=O)CSc2oc(-c3ccco3)nc2S(=O)(=O)c2ccc(Cl)cc2)c1	?	?	i	i	i
CCCN(C(=O)c1cc2c(s1)-c1c(C)cccc1OC2)c1ccc(OCC)cc1	i	?	i	i	i
Cc1nn2c(=O)cc(COC(=O)c3cccc(NC(=O)c4ccc(C(C)(C)C)cc4)c3)nc2s1	1.26µM	3.16µM	i	i	i
CCOc1ccc(-c2cc(C(=O)N3CCN(c4ccc(C)cc4)C(C)C3)c3ccccc3n2)cc1 (configuration not stated)	?	13µM	i	i	i
CC(O)/C=C/C1(O)C(C)C(O[C@@H]2O[C@H](CO)[C@@H](O)[C@H](O)[C@H]2O)C(O)CC1(C)C (some centres not stated)	nt	nt	i	nt	i
Cc1cc(Nc2cccc(C(F)(F)F)c2)nc2ccc(NC(=O)c3cncc(Br)c3)cc12	i	i	i	i	31.6µM
CCN(CC)CCNC(=O)Nc1ccc2c(c1)N(Cc1ccccc1)C(=O)c1ccccc1S2	17.8µM	i	?	i	i
CCN(CCCNC(=O)c1cc2c(=O)[nH]c3ccccc3c2s1)c1ccccc1	i	i	i	i	i
CCOc1ccc(-c2oc3cc(Cl)ccc3c(=O)c2O)cc1OC	16µM	?	i	i	i
CCN(CC)c1ccc(/C=N/NS(=O)(=O)c2ccc(C)c([N+](=O)[O-])c2)cc1	i[1.84 µM]	nt	nt	nt	nt
O=C(CSc1oc(-c2ccco2)nc1S(=O)(=O)c1ccc(Cl)cc1)c1ccc(Cl)cc1	i	i	79.4µM	i	i
